The source made the active and inactive calls. How the source made its calls: active means hit-call score of the fitted dose curve at least 0.9, where 1 is the maximum; inactive means score below 0.9.
Legend:
[1] = APR_HepG2_CellLoss_72hr: Apredica 72-hour HepG2 Assay for Cell Loss (AID 2282915); conditions: high-content imaging
How it was run: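 HepG2 cells exposed 72 h to compound at 0.39–200 uM (10 concentrations, duplicate) in 0.5% DMSO. Fixed with 3.7% formaldehyde and Hoechst 33342-stained. Imaged at 20x; nuclear count gives cell number, fitted bidirectionally versus DMSO.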

[2] = APR_HepG2_MitoMembPot_72hr: Apredica 72-hour HepG2 Assay for Mitochondrial Membrane Potential (AID 2282917); conditions: imaging, actives raise or lower the signal
How it was run: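 HepG2 cells dosed 72 hr with compound at 0.39–200 uM in duplicate, 0.5% v/v DMSO final. Mitochondria stained with 250 nM MitoTracker Red CMXRos for 30 min before formaldehyde fixation, imaged by high-content fluorescence; bidirectional fit versus DMSO.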

[3] = APR_HepG2_MitoticArrest_72hr: Apredica 72-hour HepG2 Assay for Mitotic Arrest (AID 2282918); conditions: high-content imaging, actives raise or lower the signal
How it was run: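 HepG2, 72 hr exposure, 0.39–200 uM in duplicate, 0.5% v/v DMSO final. Formaldehyde-fixed, Triton-permeabilized, anti-phospho-histone H3/FITC plus Hoechst. ArrayScan imaging at 20x; curves fit bidirectionally against DMSO baseline.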

[4] = APR_HepG2_MicrotubuleCSK_72hr: Apredica 72-hour HepG2 Assay for Microtubule CSK Stabilty (AID 2282919); conditions: HepG2 microtubule cytoskeleton, high-content imaging, actives raise or lower the signal
How it was run: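 HepG2, 72 hr cmpd exposure, 0.39–200 uM (10 pts, duplicate), 0.5% DMSO. 3.7% formaldehyde fix, 0.5% Triton perm, anti-alpha-tubulin/Cy5 plus Hoechst. HCS fluorescence intensity; bidirectional fit vs DMSO baseline; taxol as positive control.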

[5] = APR_HepG2_P-H2AX_24hr: Apredica 24-hour HepG2 Assay for H2AX Phosphorylation (AID 2282920); conditions: high-content imaging, actives raise or lower the signal
How it was run: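 HCS fluorescence imaging of phospho-H2A.x immunostain (with Hoechst 33342 nuclear counterstain) in HepG2 after 24 hr compound exposure; 10 concentrations, 0.39–200 uM, duplicate wells, 0.5% v/v DMSO. Gain or loss of signal fitted relative to DMSO baseline.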

[6] = APR_HepG2_StressKinase_72hr: Apredica 72-hour HepG2 Assay for Stress Kinase (AID 2282921); conditions: HepG2 stress kinase (phospho-c-Jun) imaging, actives raise or lower the signal
How it was run: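 After a 72 h compound treatment spanning 0.39 to 200 uM, formaldehyde-fixed cells are labelled for phosphorylated c-Jun and nuclei, imaged by automated fluorescence microscopy, and activity is fitted in both directions relative to DMSO controls.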

[7] = APR_HepG2_StressKinase_24hr: Apredica 24-hour HepG2 Assay for Stress Kinase (AID 2282922); conditions: HepG2 stress kinase (phospho-c-Jun) imaging, actives raise or lower the signal
How it was run: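 Read-out: phospho-c-Jun immunofluorescence (Cy3 secondary) quantified by high-content imaging at 20x, nuclei defined by Hoechst 33342. Human HepG2 liver cells dosed 24 hr, 0.39–200 uM, DMSO 0.5% v/v; gain or loss of signal fitted relative to DMSO.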

[8] = APR_HepG2_p53Act_72hr: Apredica 72-hour HepG2 Assay for p53 Activation (AID 2282923); conditions: high-content imaging, actives raise or lower the signal;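 further: average cellular p53 protein immunofluorescence intensity in HepG2 cells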
How it was run: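 Imaging-based endpoint: after 72 hr compound exposure (up to 200 uM, 0.5% DMSO), fixed and permeabilized monolayers were labelled with anti-p53 antibody and imaged; signal change in either direction was fitted relative to DMSO controls.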

[9] = APR_HepG2_MitoMass_72hr: Apredica 72-hour HepG2 Assay for Mitochondrial Mass (AID 2282924); conditions: high-content imaging, actives raise or lower the signal;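 further: MitoTracker Red CMXRos stain intensity per cell imaged as mitochondrial mass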
How it was run: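 Read-out: MitoTracker Red fluorescence intensity from automated imaging (20x, six fields per well) in human HepG2 liver cells. Dosing ran 72 hr, 0.39–200 uM, 0.5% DMSO; bidirectional curve fitting versus DMSO baseline.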

[10] = APR_HepG2_NuclearSize_72hr: Apredica 72-hour HepG2 Assay for Nuclear Size (AID 2282925); conditions: high-content imaging, actives raise or lower the signal
How it was run: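 Read-out: nuclear diameter from Hoechst 33342 images (ArrayScan, 20x, six fields/well), via cell-cycle image analysis. HepG2 were dosed 0.39–200 uM for 72 hr in 0.5% DMSO. Bidirectional fit relative to DMSO.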

[11] = ATG_CRE_CIS: Attagene CIS-FACTORIAL HepG2 Assay for human cAMP Responsive Element (CRE) binding protein 3 (AID 2282926); conditions: HepG2 CRE cis-reporter, Attagene multiplexed mRNA; actives raise or lower the signal
How it was run: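 Readout: fluorescently labelled reporter transcripts resolved by capillary electrophoresis after RT-PCR, taken 24 h post-dosing in transfected HepG2. Endogenous transcription factor activity drives each cis-element reporter; gain or loss of signal fitted relative to DMSO control.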

[12] = target: CCAAT/enhancer-binding protein beta (Homo sapiens) (UniProt P17676); test: ATG_C_EBP_CIS: Attagene CIS-FACTORIAL HepG2 Assay for human CCAAT/Enhancer Binding Protein (C/EBP) beta (AID 2282927); conditions: HepG2 Attagene cis-factorial transcription factor reporter; actives raise or lower the signal
Sequence of CCAAT/enhancer-binding protein beta (Homo sapiens) (P17676 whole entry, looked up): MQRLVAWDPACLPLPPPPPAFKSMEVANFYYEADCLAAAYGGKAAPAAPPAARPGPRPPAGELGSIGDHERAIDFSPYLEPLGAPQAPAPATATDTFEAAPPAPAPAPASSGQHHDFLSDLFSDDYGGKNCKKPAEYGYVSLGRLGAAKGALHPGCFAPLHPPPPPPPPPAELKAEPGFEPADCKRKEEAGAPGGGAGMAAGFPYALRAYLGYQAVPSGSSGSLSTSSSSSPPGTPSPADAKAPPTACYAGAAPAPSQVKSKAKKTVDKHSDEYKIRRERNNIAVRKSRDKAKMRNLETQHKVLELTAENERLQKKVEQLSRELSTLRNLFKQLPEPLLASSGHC
How it was run: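 HepG2 transiently transfected with multiplexed reporter units under cis-regulatory promoters reporting endogenous C/EBPb activity. After 24 h exposure, reporter mRNA assayed by RT-PCR, fluorescent labelling, HpaI digestion and capillary electrophoresis; bidirectional fitting versus DMSO.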

[13] = ATG_CMV_CIS: Attagene CIS-FACTORIAL HepG2 Assay for human CMV (Internal Marker) (AID 2282928); conditions: HepG2 CMV promoter reporter, transcription factor profiling; actives raise or lower the signal;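 further: endpoint acts as a background internal control marker rather than a target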
How it was run: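 Readout: fluorescent reporter cDNA fragments separated by capillary electrophoresis after RT-PCR and HpaI cut. Cells: HepG2 carrying transfected cis-promoter reporter constructs, dosed 24 h. Endpoint serves as background internal-marker control, fit bidirectionally versus DMSO.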

[14] = ATG_DR4_LXR_CIS: Attagene CIS-FACTORIAL HepG2 Assay for human Liver X Receptor (LXR), DR4 submotif (AID 2282929); conditions: HepG2 Attagene DR4 cis-reporter, mRNA transcription; actives raise or lower the signal
How it was run: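 Endogenous factor activity at a DR4 cis-element is read as reporter mRNA in transiently transfected HepG2 cells. Exposure lasts 24 h; transcripts are amplified, fluorescently labelled and sized by capillary electrophoresis, with DMSO as baseline.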

[15] = ATG_AP_1_CIS: Attagene CIS-FACTORIAL HepG2 Assay for human Activator Protein 1 (AP-1) (AID 2282931); conditions: HepG2 Attagene cis-factorial AP-1 reporter mRNA; actives raise or lower the signal
How it was run: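 Fluorescence of labelled PCR fragments separated by capillary electrophoresis gives reporter mRNA levels. HepG2 with transfected cis-regulated reporter units, 24 h exposure; DMSO serves as baseline for bidirectional curve fits.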

[16] = ATG_AP_2_CIS: Attagene CIS-FACTORIAL HepG2 Assay for human Activator Protein 2 (AP-2) (AID 2282932); conditions: HepG2 AP-2 cis-reporter, Attagene transcription factor profiling; actives raise or lower the signal
How it was run: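 Liver-derived HepG2 line, cis-reporter system measuring endogenous factors; 24 h dosing; reporter mRNA detected by fluorescent RT-PCR and capillary electrophoresis.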

[17] = ATG_BRE_CIS: Attagene CIS-FACTORIAL HepG2 Assay for human Bone Morphogenetic Protein (BMP) Response Element (BRE) (AID 2282933); conditions: HepG2 BMP response element reporter, Attagene transcription factor profiling; actives raise or lower the signal
How it was run: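 Read-out: reporter mRNA induction quantified by RT-PCR and capillary electrophoresis after 24 h chemical exposure of transfected HepG2 cells. Endogenous factor activity on the BMP response element; gain or loss fitted against DMSO baseline.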

[18] = APR_HepG2_P-H2AX_72hr: Apredica 72-hour HepG2 Assay for H2AX Phosphorylation (AID 2282916); conditions: imaging, actives raise or lower the signal;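 further: phospho-histone H2A.x immunostain intensity per cell marking DNA damage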
How it was run: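 Human hepatoma HepG2 cells are dosed across ten concentrations (0.39 to 200 uM, 0.5% v/v DMSO) and incubated 72 hr. Phospho-histone H2A.x is then detected by antibody staining alongside c-Jun and Hoechst, and quantified by automated fluorescence imaging.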

[19] = target: Retinoic acid receptor alpha (Homo sapiens) (UniProt P10276); test: ATG_DR5_RAR_CIS: Attagene CIS-FACTORIAL HepG2 Assay for human Retinoic Acid Receptor Alpha (RARE), DR5 submotif (AID 2282934); conditions: HepG2 Attagene cis-factorial RARE DR5 reporter, mRNA; actives raise or lower the signal
Sequence of Retinoic acid receptor alpha (Homo sapiens) (P10276 whole entry, looked up): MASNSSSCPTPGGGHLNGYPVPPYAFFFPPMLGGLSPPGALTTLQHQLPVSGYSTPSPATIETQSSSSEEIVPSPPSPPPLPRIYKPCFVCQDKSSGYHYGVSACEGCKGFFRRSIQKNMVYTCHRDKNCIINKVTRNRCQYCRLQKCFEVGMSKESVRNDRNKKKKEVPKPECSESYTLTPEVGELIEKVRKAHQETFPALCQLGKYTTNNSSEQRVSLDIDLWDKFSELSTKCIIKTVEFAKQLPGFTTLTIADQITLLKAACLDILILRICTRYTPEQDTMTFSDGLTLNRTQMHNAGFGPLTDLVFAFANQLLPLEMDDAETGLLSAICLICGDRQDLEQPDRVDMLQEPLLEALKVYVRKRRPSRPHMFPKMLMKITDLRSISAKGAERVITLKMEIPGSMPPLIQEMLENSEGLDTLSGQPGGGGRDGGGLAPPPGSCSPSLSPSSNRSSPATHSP
How it was run: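 HepG2 cells transiently transfected with multiplexed reporter units; DR5 cis-element drives reporter through endogenous transcription factors. After 24 h dosing, reporter mRNA quantified by RT-PCR, fluorescent labeling, HpaI digestion and capillary electrophoresis; bidirectional fitting versus DMSO.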

[20] = target: Aryl hydrocarbon receptor (Homo sapiens) (UniProt P35869); test: ATG_Ahr_CIS: Attagene CIS-FACTORIAL HepG2 Assay for human Aryl Hydrocarbon Receptor (Ahr) (AID 2282930); conditions: HepG2 AhR cis-factorial reporter transcription; actives raise or lower the signal
Sequence of Aryl hydrocarbon receptor (Homo sapiens) (P35869 whole entry, looked up): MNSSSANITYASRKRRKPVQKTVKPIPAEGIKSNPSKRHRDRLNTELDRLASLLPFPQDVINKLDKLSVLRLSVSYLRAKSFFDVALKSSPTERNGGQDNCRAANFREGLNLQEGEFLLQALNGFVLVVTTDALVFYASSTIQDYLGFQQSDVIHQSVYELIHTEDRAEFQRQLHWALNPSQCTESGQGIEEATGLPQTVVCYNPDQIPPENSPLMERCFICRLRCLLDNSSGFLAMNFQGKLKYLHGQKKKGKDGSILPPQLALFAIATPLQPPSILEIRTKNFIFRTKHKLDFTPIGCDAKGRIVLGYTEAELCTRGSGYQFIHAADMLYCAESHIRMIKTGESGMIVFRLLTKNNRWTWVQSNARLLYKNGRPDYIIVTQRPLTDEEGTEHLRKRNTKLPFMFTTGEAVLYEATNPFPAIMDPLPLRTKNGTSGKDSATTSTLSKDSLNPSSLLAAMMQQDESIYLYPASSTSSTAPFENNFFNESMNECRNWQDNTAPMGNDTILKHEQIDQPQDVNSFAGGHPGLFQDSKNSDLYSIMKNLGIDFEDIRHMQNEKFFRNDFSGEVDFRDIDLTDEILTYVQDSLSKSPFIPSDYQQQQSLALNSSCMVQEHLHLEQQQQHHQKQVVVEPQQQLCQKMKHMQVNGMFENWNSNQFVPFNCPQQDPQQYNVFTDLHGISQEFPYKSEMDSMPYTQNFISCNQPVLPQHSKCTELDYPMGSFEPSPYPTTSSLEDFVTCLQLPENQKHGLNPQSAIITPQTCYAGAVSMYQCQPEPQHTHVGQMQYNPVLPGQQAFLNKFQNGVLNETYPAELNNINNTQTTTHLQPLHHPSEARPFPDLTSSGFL
How it was run: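 HepG2 cells transiently transfected with cis-element-driven multiplexed reporter units; endogenous AhR activity read as reporter mRNA 24 h after dosing, via RT-PCR, 6-FAM labelling, HpaI digestion and capillary electrophoresis. Bidirectional fit relative to DMSO.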

Measured: AC50

CCCCCCCCCC
inactive: [1] | [2] | [3] | [4] | [5] | [6] | [7] | [8] | [9] | [10] | [11] | [12] | [13] | [14] | [15] | [16] | [17]

COS(C)(=O)=O
inactive: [1] | [2] | [3] | [4] | [5] | [6] | [7] | [9] | [10] | [11] | [12] | [13] | [14] | [15] | [16] | [17]

NC(=O)N1c2ccccc2C=Cc2ccccc21
inactive: [1] | [18] | [2] | [3] | [4] | [6] | [7] | [9] | [10] | [11] | [12] | [13] | [14] | [15] | [16] | [17] | [19]

NNC(=O)c1ccncc1
inactive: [1] | [18] | [6] | [7] | [8] | [10] | [11] | [12] | [13] | [14] | [15] | [16] | [17]

CCCC(CCC)C(=O)O
inactive: [1] | [2] | [3] | [4] | [5] | [6] | [7] | [9] | [10] | [11] | [12] | [13] | [15] | [16] | [17]

CC(C)C(=O)Nc1ccc([N+](=O)[O-])c(C(F)(F)F)c1
inactive: [2] | [6] | [7] | [11] | [12] | [13] | [14] | [16] | [19]
active: [1] 58.8 µM | [18] 70.8 µM | [3] 61 µM | [4] 67.8 µM | [5] 91 µM | [9] 74.9 µM | [10] 111 µM | [15] 23.5 µM | [17] 65.1 µM

C[C@]12C=CC(=O)C=C1CC[C@H]1[C@@H]3C[C@@H](O)[C@](O)(C(=O)CO)[C@@]3(C)C[C@H](O)[C@@]12F
inactive: [1] | [2] | [3] | [4] | [6] | [7] | [8] | [9] | [10] | [11] | [12] | [13] | [14] | [20] | [15] | [16] | [17]

O=C(O)c1cccc(C[C@@H]2COc3ccc(OCc4nc5cc(F)ccc5s4)cc3[C@@H]2O)c1
inactive: [2] | [4] | [10] | [11] | [12] | [13] | [17]
active: [1] 63.7 µM | [18] 97.3 µM | [3] 102 µM | [5] 105 µM | [6] 66.3 µM | [7] 110 µM | [8] 73.1 µM | [9] 178 µM | [14] 100 µM | [15] 158 µM | [16] 167 µM

CCCCCCCCCCCCCCCCOS(=O)(=O)O
active: [14] 24.5 µM | [15] 28.5 µM
inactive: [1] | [18] | [2] | [3] | [4] | [6] | [7] | [8] | [9] | [10] | [11] | [12] | [13] | [16] | [17]

CCn1nc(C)c2c1C(=O)NCC(c1ccc(O)cc1)=N2
inactive: [1] | [2] | [3] | [4] | [5] | [6] | [7] | [8] | [9] | [10] | [11] | [12] | [13] | [14] | [15] | [16] | [17]

NC(=O)NN=Cc1ccc([N+](=O)[O-])o1
inactive: [2] | [6] | [7] | [9] | [10] | [11] | [12] | [14] | [20] | [16] | [17]
active: [1] 67.8 µM | [18] 77.3 µM | [3] 68.7 µM | [4] 85.4 µM | [8] 67.3 µM | [13] 17.2 µM | [15] 64.4 µM

Cc1ccc(S(=O)(=O)NC(=O)NN2CCCCCC2)cc1
inactive: [1] | [18] | [2] | [3] | [4] | [6] | [7] | [9] | [10] | [11] | [12] | [13] | [14] | [20] | [15] | [16] | [17] | [19]

CC[C@H](C)C(=O)O[C@H]1C[C@H](O)C=C2C=C[C@H](C)[C@H](CC[C@@H](O)C[C@@H](O)CC(=O)O)[C@H]21
inactive: [1] | [18] | [2] | [3] | [4] | [5] | [6] | [7] | [9] | [10] | [11] | [12] | [13] | [14] | [15] | [16] | [17] | [19]
active: [20] 68.4 µM
